Whole data set: some 18,000 sequences, median “log2 normalized intensity” near 0.39, cut for the highest 2% near 6.6. Shown is part of a subset that was picked to be rich in the highest values.

For this test, the target named is T1, HNF4alpha2 (COS-7 nuclear extract) (Homo sapiens, UniProt P41235 1-474).
T1 sequence: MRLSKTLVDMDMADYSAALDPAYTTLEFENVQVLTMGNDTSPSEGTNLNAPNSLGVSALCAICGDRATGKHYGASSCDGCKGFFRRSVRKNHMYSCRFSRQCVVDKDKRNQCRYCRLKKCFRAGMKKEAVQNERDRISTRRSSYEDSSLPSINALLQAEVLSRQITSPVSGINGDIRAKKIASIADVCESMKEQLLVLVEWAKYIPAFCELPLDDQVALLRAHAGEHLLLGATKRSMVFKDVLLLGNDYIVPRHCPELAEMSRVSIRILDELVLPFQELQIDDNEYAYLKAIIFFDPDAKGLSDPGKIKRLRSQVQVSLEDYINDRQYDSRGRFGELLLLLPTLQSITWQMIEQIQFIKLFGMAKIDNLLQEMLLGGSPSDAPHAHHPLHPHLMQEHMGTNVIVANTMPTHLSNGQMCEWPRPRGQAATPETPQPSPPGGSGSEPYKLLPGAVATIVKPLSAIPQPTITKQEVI
Kind of test: protein-binding microarray; COS-7 nuclear extract on double-stranded Agilent 4x180k PBM; binding buffer, salt, pH and temperature not given in the material; high values mean tight binding. To be noted: chain copies: 2; label: 3' end of strand 1 on the slide; dsDNA, one strand shown. The essentials:
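Binding signal is the background-corrected, normalized gProcessedSignal calculated by Agilent software. It was measured by applying nuclear extracts of COS-7 cells transiently transfected with a human HNF4α isoform expression vector to a custom Agilent SurePrint G3 4x180k array of ~44,000 double-stranded ~60-nt test sequences in quadruplicate, then imaging bound HNF4α on an Agilent G2565CA scanner at 2-µm resolution.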
Turning to “CAACTAGGGCAAAGGTTAGCTTGGACAGAGGCCTAGGGAGATTAGAGTATCGGTCGA”, the binding signal is 2.72 log2 normalized intensity. As for “TTAAAGGGCAGAAGAAGGGATTTAGATTAGGCCTAGGGAGATTAGAGTATCGGTCGA”, the binding signal was -0.58 log2 normalized intensity. The result for “GAGCACTCATTCCTATTCGGTGCTGACCTTGCCTAGGGAGATTAGAGTATCGGTCGA” reads 3.47 log2 normalized intensity; that for “CCATGACCTTTGTACTAATGATTTGTAAATGCCTAGGGAGATTAGAGTATCGGTCGA”, 5.25 log2 normalized intensity; that for “AAGGCTGTCACACTGGCCTTTGCCCTCGCTGCCTAGGGAGATTAGAGTATCGGTCGA”, 4.98 log2 normalized intensity. The result for “CAACCAAGTCCATCTGTATTGCCTCCTTTGGCCTAGGGAGATTAGAGTATCGGTCGA” reads 1.08 log2 normalized intensity; that for “TCTGGGATGTTGGGAGGAGTGGACTTTGATGCCTAGGGAGATTAGAGTATCGGTCGA”, 5.99 log2 normalized intensity. As for “CTTCAAGTCAGTTGCATGCAACCTTTGTCCGCCTAGGGAGATTAGAGTATCGGTCGA”, the figure is 5.67 log2 normalized intensity; as for “CACCTGTGTCAACATGGACTTTGTTGTTTGGCCTAGGGAGATTAGAGTATCGGTCGA”, 4.33 log2 normalized intensity; as for “AGAGGACAGAAGAAGGAAAAGGCCTGACCTGCCTAGGGAGATTAGAGTATCGGTCGA”, -0.388 log2 normalized intensity. “ATCACTGAAGCGACCCCTCGAGGCAACCTTGCCTAGGGAGATTAGAGTATCGGTCGA”: the binding signal came out at 1.12 log2 normalized intensity. “CCCACCCCCACGCCCCCCAGCGGAAGTCCAGCCTAGGGAGATTAGAGTATCGGTCGA”: the binding signal worked out at 6.97 log2 normalized intensity. As for “AAAGGCTGTCACACTTGCCCTTTGCCCTCAGCCTAGGGAGATTAGAGTATCGGTCGA”, the figure is 8.34 log2 normalized intensity; as for “GTCAAACTTTGGACCCACTGCAGGATTGGAGCCTAGGGAGATTAGAGTATCGGTCGA”, 3.52 log2 normalized intensity; as for “TATCCCTGGAGCCTTAGAAGATGACCTTTTGCCTAGGGAGATTAGAGTATCGGTCGA”, 5.59 log2 normalized intensity. As for “ATACTTTCAGCTAGCTGAGTGAGTAGGTTCGCCTAGGGAGATTAGAGTATCGGTCGA”, the binding signal stood at 1.31 log2 normalized intensity. For the sequence “TTTGCTCCAGTTCCCAATAATTTCCTTATCGCCTAGGGAGATTAGAGTATCGGTCGA”, the binding signal was -0.628 log2 normalized intensity. Regarding “CCCTACTGTACCCTATGCACCCCACAGTGCGCCTAGGGAGATTAGAGTATCGGTCGA”, the binding signal came out at 2.11 log2 normalized intensity. With “CCTGTACCTAGAATTCTTTCACTCCCTTTTGCCTAGGGAGATTAGAGTATCGGTCGA”, the binding signal came to 1.12 log2 normalized intensity. Turning to “GGTATGTTAGATTAGTGTGCAGCTTTGTGTGCCTAGGGAGATTAGAGTATCGGTCGA”, the binding signal worked out at 2.1 log2 normalized intensity. In the case of “TGAAGCGACCCCTCGAGGCAACCTTTGACCGCCTAGGGAGATTAGAGTATCGGTCGA”, the binding signal came to 8.54 log2 normalized intensity. For “TCCCCACTTATTACCGGTGTGACTTTGGTTGCCTAGGGAGATTAGAGTATCGGTCGA”, the binding signal was 2.1 log2 normalized intensity. Take “AACACTATCTTCTTTCAGTGTTGACCTTTGGCCTAGGGAGATTAGAGTATCGGTCGA”: the binding signal turned out to be 6.87 log2 normalized intensity.

As to “TGTTTCCAATAGGTTTGATTTCAGCATGTTGCCTAGGGAGATTAGAGTATCGGTCGA”, the binding signal was 1.59 log2 normalized intensity. Consider “GTTATCTATGGAACATGGACTTTGAACCTCGCCTAGGGAGATTAGAGTATCGGTCGA”, for which the binding signal was 10.3 log2 normalized intensity. For the sequence “ACTGACCTTTGAGAGTCAACACTGAAATAGGCCTAGGGAGATTAGAGTATCGGTCGA”, the binding signal is 1.42 log2 normalized intensity.

Turning to “CATGCTCTTGGAATGTTGAACCTTTCTTTGGCCTAGGGAGATTAGAGTATCGGTCGA”, the binding signal turned out to be 2.64 log2 normalized intensity. Take “CAAAACTTTAGGACTTTGAACCTTGGGTCTGCCTAGGGAGATTAGAGTATCGGTCGA”: the binding signal was 7.13 log2 normalized intensity. Regarding “CCTAAATCTAAGCTGGACTTTGAACTTCATGCCTAGGGAGATTAGAGTATCGGTCGA”, the binding signal is 8.99 log2 normalized intensity. “CTTTGGTATGGACTGATATTCAAACAGGTCGCCTAGGGAGATTAGAGTATCGGTCGA”: the binding signal was found to be 1.31 log2 normalized intensity. As for “CATTCACATGACCTTTGTCCGTTCCTGCCTGCCTAGGGAGATTAGAGTATCGGTCGA”, the binding signal was found to be 5.92 log2 normalized intensity. For the sequence “GTAAACTCCCTTTGATGCGGTCAGAGTTCAGCCTAGGGAGATTAGAGTATCGGTCGA”, the binding signal stood at 3.08 log2 normalized intensity. For the sequence “TCAGATATCTGAATGTACCTTTGAAACCTAGCCTAGGGAGATTAGAGTATCGGTCGA”, the binding signal was 2.87 log2 normalized intensity. As for “GAGAAAAAGTCAACACTTAGGGTGGATACTGCCTAGGGAGATTAGAGTATCGGTCGA”, the binding signal worked out at -0.81 log2 normalized intensity. As to “GTGGTCATGTAGGTGTCTCAGGAATGTCCTGCCTAGGGAGATTAGAGTATCGGTCGA”, the binding signal was found to be 1.85 log2 normalized intensity. Consider “TTTGTTGCCTCTTTTCTGCTTTTGGAATTTGCCTAGGGAGATTAGAGTATCGGTCGA”, for which the binding signal was 2.71 log2 normalized intensity. As for “AATACGACCTTTGGACAGGGTGACGTCATTGCCTAGGGAGATTAGAGTATCGGTCGA”, the binding signal was found to be 6.27 log2 normalized intensity.

For “AGTGAACTCAAAGAAAAGTTATGTTGGGCAGCCTAGGGAGATTAGAGTATCGGTCGA”, the binding signal was found to be 1.17 log2 normalized intensity.

As for “GAATGACTTTGGGGAAATGACCTTTGTCCAGCCTAGGGAGATTAGAGTATCGGTCGA”, the binding signal was 8.8 log2 normalized intensity. Take “GAGGACTTTGGCCTTTTGTGAGATATGGACGCCTAGGGAGATTAGAGTATCGGTCGA”: the binding signal turned out to be 3.45 log2 normalized intensity. For the sequence “TCAGAGATCAAGATACAGGTCAGACCCTGGGCCTAGGGAGATTAGAGTATCGGTCGA”, the binding signal came to 0.993 log2 normalized intensity. As for “AAGGCTAGTCTTCTTTGGGGCTTAGATAGCGCCTAGGGAGATTAGAGTATCGGTCGA”, the figure is 0.431 log2 normalized intensity; as for “ATATCTATATGTTTACATATCACTGTACTCGCCTAGGGAGATTAGAGTATCGGTCGA”, 2.08 log2 normalized intensity.

Values taken from paper PMC10726135, “HNF4α isoforms regulate the circadian balance between carbohydrate and lipid metabolism in the liver”.
